The list is not random: actives were taken first. Their share in the collection is about 2.5%.
HTT-AS promoter = Primary qHTS for Identification of Small Molecule Activators of Huntingtin-Antisense Promoter Activity; HEK293 HTT-AS promoter firefly luciferase reporter, 24 h; response scale: percent change from vehicle, -100% = no light; Potency, µM (series often up to 57.5 µM), without a hit: top-dose activity change, positive = activation, most hits filed as activators; actives 0.24% (n = 48,000); further: potency means the concentration at half of the fitted maximal effect; nearly all actives have a fitted effect of over 55% in size
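HEK293 cells carrying firefly luciferase reporters were seeded at 2,500 per well in Opti-MEM and cultured for 24 h. They were then treated with compounds at up to 57.5 uM final for 24 h at 37 degrees C before Dual-Glo luminescence readout.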
NTMT1 inh = Primary qHTS for Inhibitors of N-terminal methyltransferase 1 (NTMT1): MTaseGlo Assay; NTMT1 MTase-Glo SAH luminescence, purified enzyme; N-terminal Xaa-Pro-Lys N-methyltransferase 1 (Homo sapiens), Q9BV86; actives 2.5% (n = 59,000); Potency, µM (series often up to 114 µM), inactives show at the highest dose activity change, negative = inhibition, hits mostly inhibitors;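 further: potency means the concentration at half of the fitted maximal effect; plate controls were DMSO vehicle for no effect and no enzyme for full effect; nearly all actives have a fitted effect of over 65% in size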
HTT promoter inh = Primary qHTS for Identification of Small Molecule Inhibitors of Huntingtin Promoter Activity | HEK293 HTT promoter firefly luciferase reporter, 24 h | actives 0.93% (n = 48,000) | Potency, µM (doses to about 57.5 µM), without a hit: top-dose activity change, negative = inhibition, hits mostly inhibitors; further: potency means the concentration at half of the fitted maximal effect; nearly all actives have a fitted effect of over 50% in size
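Luminescence was read after Dual-Glo reagent and a 10 min room-temperature incubation. Values were normalized to vehicle (0% activity) and zero RLU (-100% activity). Reporter HEK293 cells had been exposed to compounds (up to 57.5 uM final) for 24 h.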
FH mod = Identification of activators of human fumarate hydratase by quantitative high-throughput screening; Potency, µM (top dose mostly 79.9 µM), for the others: at the top dose activity change, negative = inhibition, actives largely listed as inhibitors; actives 0.22% (n = 54,000); FH coupled MDH/diaphorase resazurin fluorescence, 15 min; further: potency means the concentration at half of the fitted maximal effect; on the % scale 0 is the no-effect control and ±100 the full control effect; the screen sought activators but most active calls are inhibition curves; nearly all actives have a fitted effect of over 45% in size
Target sequence (P07954 whole entry, looked up): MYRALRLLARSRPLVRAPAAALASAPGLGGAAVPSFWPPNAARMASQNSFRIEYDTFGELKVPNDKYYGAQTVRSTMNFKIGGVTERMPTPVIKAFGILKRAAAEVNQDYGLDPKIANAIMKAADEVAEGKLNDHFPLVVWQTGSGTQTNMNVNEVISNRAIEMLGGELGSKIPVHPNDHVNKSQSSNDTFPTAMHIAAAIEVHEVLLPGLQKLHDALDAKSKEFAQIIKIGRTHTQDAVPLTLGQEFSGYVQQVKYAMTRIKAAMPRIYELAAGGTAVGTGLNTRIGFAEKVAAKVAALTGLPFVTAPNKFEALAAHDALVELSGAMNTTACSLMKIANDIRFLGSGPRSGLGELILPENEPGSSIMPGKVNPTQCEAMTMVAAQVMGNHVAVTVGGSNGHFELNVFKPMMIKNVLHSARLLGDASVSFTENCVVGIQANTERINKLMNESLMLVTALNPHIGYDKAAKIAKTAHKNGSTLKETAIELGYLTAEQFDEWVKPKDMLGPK
GALK inh = qHTS Assay for Inhibitors of Human Galactokinase (GALK): NCGC Sytravon Library Screen. 44,000 tested, under 10 active. recombinant GALK, Kinase-Glo ATP luminescence, 1 h. P51570. Potency, µM (highest dose often 57.5 µM), inactives show at the highest dose activity, negative = inhibition, hits mostly inhibitors;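 further: plate controls were full GALK reaction for no effect and reaction lacking GALK for full effect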
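5 nM GALK with 35 µM ATP and 100 µM galactose in HEPES pH 8.0, MgCl2, NaCl, DTT, BSA; 1 h RT reaction, remaining ATP detected by Kinase-Glo Plus luminescence after 10 min; qHTS concentration series.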
* marks the source's active call; other numbers are inactive results; ? = inconclusive; nt = no result given; ! = not active in a repeat; [ ] = another dose, or the depositor's remark. The call rests on the fitted dose curve; in most records, active means well fitted curve in the direction sought with a large enough effect; inconclusive means small, poorly fitted or top-dose-only effect, or another doubt; inactive means no such curve, though single readings can be large; an effect the other way counts as inactive or inconclusive.

SMILES	HTT-AS promoter	NTMT1 inh	HTT promoter inh	FH mod	GALK inh
COc1ccc(NC(=O)Cn2c(=O)oc3ccccc32)cc1	-9%	89µM*	-2%	12%	0%
O=C(Nc1cccc(Cl)c1)c1ccc(F)c(S(=O)(=O)N2CCC3(CC2)OCCO3)c1	-23%	-6%	?	-19%	3%
CC(C)n1nc(-c2cc3cc(O)ccc3[nH]2)c2c(N)ncnc21	-44%	79µM*!	?	-14%	nt
Cc1nc2cccc(N)c2c(=O)n1C1CCC(=O)NC1=O (stereo unspecified)	nt	4%	nt	nt	nt
CC(C)(C)C1CCc2nc(NC(=O)c3ccc([N+](=O)[O-])cc3)sc2C1 (stereo unspecified)	-33%	13%	?	-7%	-14%
COc1ccc(CN(C(=O)c2cc3ccccc3oc2=O)C2CCS(=O)(=O)C2)cc1OC (stereo unspecified)	11µM*	-14%	48%	4%	1%
CC(C)Oc1ccc(C(=O)Nc2ccc(-c3nc4ccccc4[nH]3)cc2)cc1	nt	-4%[57.5 µM]	nt	nt	nt
Cc1ccc(NC(=O)Nc2ccc3nc(N4CCN(C)CC4)cc(C)c3c2)cc1C	-16%	89µM*	-13%	1%	2%
Oc1cccc(-c2nc(N3CCOCC3)c3oc4ncccc4c3n2)c1	-19%[116 µM]	?	?	-3%	nt
O=C1NC(=O)/C(=C\c2ccc(-c3ccc(F)cc3O)o2)S1	nt	28µM*	nt	?	nt
O=S(=O)(Nc1nc2ccccc2s1)c1ccc(NCc2ccc(Br)cc2O)cc1	nt	28µM*	nt	nt	nt
Cc1ccc(-n2ncc3c(N4CCN(C)CC4)ncnc32)cc1	-60%	-1%	?	0%	0%
CCc1ccc(S(=O)(=O)c2cnc(SCC(=O)Nc3ccc(OC)cc3OC)[nH]c2=O)cc1	22%	-18%	9%	-23%	6%
COc1cc(NC(=O)CSc2nc(-c3ccco3)cc(C(F)(F)F)n2)cc(OC)c1OC	-75%	-2%	13µM*	-9%	-28%
CCCNS(=O)(=O)c1ccc2nc(NC(=O)c3ccc(F)cc3)sc2c1	-12%	8.9µM*	?	5%	-1%
CCN(CC)C(=O)COC(=O)c1ccc(S(C)(=O)=O)c([N+](=O)[O-])c1	nt	14%	nt	nt	nt
COc1ccc2sc(N(Cc3cccnc3)C(=O)c3ccc4c(c3)OCCO4)nc2c1	-20%	-3%	11µM*	-28%	0%
COc1ccc(OC)c(C(=O)CC2(O)C(=O)N(Cc3ccccc3C)c3ccccc32)c1 (stereo unspecified)	-30%	?	?	?	2%
O=C(Nc1cccc(C(F)(F)F)c1)Nc1cccs1	-5%	4%	-23%	-8%	-10%
CC1CC(=O)C2=C(C1)C1OC1C1(O)C2C(=O)c2cccc(O)c2C1O (stereo unspecified)	nt	3%[29.8 µM]	nt	-1%[53.3 µM]	nt
CC1CCCN(C(=O)c2cc3ccc4cccnc4c3[nH]2)C1 (stereo unspecified)	-57%	?	?	-15%	6%
CCc1ccc(-c2nc3cc(NC(=O)c4cc5ccccc5cc4OC)ccc3o2)cc1	-7%	5%	-22%	-4%	0%
CCCCOc1ccc(CC/C=C2\SC(=O)N(CCN)C2=O)cc1	nt	50µM*	nt	3%	nt
O=C(Nc1cccc(F)c1)C1CCN(S(=O)(=O)c2ccc3[nH]c4c(c3c2)CCCCC4)CC1	-42%	-6%	25µM*	-23%	2%
COc1ccc(CCNC(=O)C(=O)NCC(c2cccnc2)N2CCN(c3ccccc3)CC2)cc1 (stereo unspecified)	-64%	-1%	13µM*	-4%	-1%
SMILES	HTT-AS promoter	NTMT1 inh	HTT promoter inh	FH mod	GALK inh
O=c1c(-c2ccc(O)cc2)coc2cc(O[C@@H]3O[C@H](CO)[C@@H](O)[C@H](O)[C@H]3O)ccc12	nt	7%	nt	nt	nt
Cn1cncc1[C@@](N)(c1ccc(Cl)cc1)c1ccc2c(c1)c(-c1cccc(Cl)c1)cc(=O)n2C	-36%	22µM*!	-29%	-2%[53.3 µM]	nt
COc1ccc(CNS(=O)(=O)c2cc(C(=O)Nc3cc(Cl)cc(Cl)c3)ccc2F)cc1	-31%	11%	?	?	-7%
CCCCOC(=O)c1ccc(NC(=O)c2cc(=O)c3ccccc3o2)cc1	0%	?	-17%	-13%	-2%
COc1cccc(-c2cc(C(F)(F)F)n3nc(-c4ccc(C)cc4)cc3n2)c1	-23%	-25%	-20%	3%	2%
O=C(O)C1(C(=O)O)CCC1.[NH2-].[NH2-].[Pt+2]	-5%	18µM*	0%	?	nt
Cc1ccc(-c2nccc(=O)n2C(C)C(=O)NCCc2ccccc2)cc1 (stereo unspecified)	nt	-4%	nt	nt	nt
Cc1cccc(N2CCN(S(=O)(=O)c3cc(C(=O)Nc4ccc(Oc5ccccc5)cc4)ccc3F)CC2C)c1 (stereo unspecified)	-46%	5%	1µM*	1%	-1%
C=CC(=O)N1CCC(C2CCNc3c(C(N)=O)c(-c4ccc(Oc5ccccc5)cc4)nn32)CC1 (stereo unspecified)	nt	-4%	nt	nt	nt
CCCn1c(C)nc2c(NCCN(CC)CC)nc(C)nc21	nt	6%	nt	nt	nt
NC(=NCCCCCCN=C(N)N=C(N)Nc1ccc(Cl)cc1)N=C(N)Nc1ccc(Cl)cc1	-8%	35µM*!	32%	13%[53.3 µM]	nt
CC1CCN(c2nnc(-n3cccc3CNc3cccc(F)c3)s2)CC1	-71%	8%	5.6µM*	-17%	1%
CC[C@H](c1ccc(O)cc1)[C@@H](CC)c1ccc(O)cc1	-28%	11µM*	-17%	-27%[53.3 µM]	nt
CCOc1ccc(-c2nc(CSCC(=O)NCCc3ccccc3)c(C)o2)cc1	-50%	-15%	7.1µM*	?	-2%
O=C(CC1Nc2cccc3cccc(c23)NC1=O)Nc1ccc(F)cc1 (stereo unspecified)	-24%	-20%	0%	-23%	1%
N#Cc1ccc(-c2ccc(-c3nc4ccccc4c(=O)[nH]3)o2)cc1	nt	-19%	nt	nt	nt

High-throughput results deposited in PubChem BioAssay by National Center for Advancing Translational Sciences (NCATS).
